# D1 antagonist – Antagonist of Human D 1 Dopamine Receptor: qHTS | D(1A) dopamine receptor (Homo sapiens), P21728 | HEK293 TREx D1 cells, calcium flux, dopamine EC80; stronger effect = lower value | 3.2% of 360,000 active | activity change, negative = inhibition, % at 10 µM; in the data active means activity change below about -30%; further: on the % scale 0 is the no-effect control and ±100 the full control effect
#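 Inducible Hek293 Trex D1 cells (tetracycline, overnight, 30 C). Calcium dye 30–90 min RT. Antagonist mode: EC80 dopamine added after 180 s compound read.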
# USP2a inh – qHTS Assay for Inhibitors of Ubiquitin-specific Protease USP2a Using CHOP2 as the Reporter | Ubiquitin carboxyl-terminal hydrolase 2 (Homo sapiens), O75604 | USP2 core, Ub-CHOP2 coupled fluorogenic reporter, 485/531 | Potency, µM (series often up to 38.3 µM), without a hit: top-dose activity change, negative = inhibition, most hits filed as inhibitors | 0.01% of 330,000 active;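 further: potency means the concentration at half of the fitted maximal effect; plate controls were DMSO wells for no effect and full inhibition by NEM control for full effect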
#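 Cell-free coupled assay: 10nM USP2 core preincubated 30min RT with compound in Tris-HCl pH 8.0/CaCl2/CHAPS buffer, then 25nM Ub-CHOP2 and 25nM reporter substrate; fluorescence (Ex 485/Em 531) read after 60min RT, normalized to NEM inhibition, concentration-response curves fitted.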
# GALK inh – qHTS Assay for Inhibitors of Human Galactokinase (GALK); P51570; Purified GALK, Kinase-Glo residual ATP luminescence; Potency, µM (highest dose often 57.5 µM), for the others: at the highest dose activity change, negative = inhibition, hits mostly inhibitors; 0.007% of 270,000 active; AID 1868, 2009; further: potency means the concentration at half of the fitted maximal effect; on the % scale 0 is the no-effect control and ±100 the full control effect
# Target sequence (P51570 whole entry, looked up): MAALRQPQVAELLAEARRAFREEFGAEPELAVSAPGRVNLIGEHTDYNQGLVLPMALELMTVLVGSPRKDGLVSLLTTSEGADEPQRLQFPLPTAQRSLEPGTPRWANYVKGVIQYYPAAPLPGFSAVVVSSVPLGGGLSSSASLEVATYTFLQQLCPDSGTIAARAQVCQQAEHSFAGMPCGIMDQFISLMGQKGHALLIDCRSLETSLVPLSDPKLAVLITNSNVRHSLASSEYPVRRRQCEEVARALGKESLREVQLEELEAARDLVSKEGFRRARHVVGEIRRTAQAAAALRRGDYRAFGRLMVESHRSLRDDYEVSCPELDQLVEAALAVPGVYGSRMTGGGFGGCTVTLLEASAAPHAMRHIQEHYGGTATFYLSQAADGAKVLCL
#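 Human GALK (5 nM) with 35 uM ATP and 100 uM galactose in 20 mM HEPES pH 8.0, 5 mM MgCl2, 60 mM NaCl, 1 mM DTT, 0.01% BSA. After 1 h at room temperature, leftover ATP was read by Kinase-Glo Plus luminescence.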
# Eya2 inh – qHTS Assay for Inhibitors of the Phosphatase Activity of Eya2. recombinant Eya2, OMFP fluorescence dephosphorylation (OMFP is methylfluorescein phosphate). Potency, µM (top dose mostly 76.9 µM), without a hit: at the top dose activity, negative = inhibition, most hits filed as inhibitors. 0.006% of 330,000 active. AID 488837, 2010; further: potency means the concentration at half of the fitted maximal effect; on the % scale 0 is the no-effect control and ±100 the full control effect
#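 Eya2 (0.2 uM) preincubated 10 min at ambient with compound, then OMFP substrate added at 50 uM; 10 min reaction in 50 mM HEPES pH 7.5, 50 mM NaCl, 5 uM MgCl2, 0.05% BSA, 1 mM DTT. Fluorescence read at Ex 485/Em 525 nm.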
# D1 ag – Allosteric Agonists of the Human D1 Dopamine Receptor: qHTS | D(1A) dopamine receptor (Homo sapiens), P21728 | HEK293 T-REx D1 cells, calcium flux, agonist mode | activation, % at 2 µM | 1% of 360,000 active | AID 504660, 2011; in the data active means activation above about 30%; further: 0% is about no effect
#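 Tetracycline-induced HEK293 TREx D1 cells, force-coupled to calcium signalling, were dye-loaded with a no-wash calcium kit. Compound was pin-added after a 10 s baseline. Fluorescence was read kinetically at 1 cycle/s for 180 s, with calcium rises flagged as agonism.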
# D1 potentiator – Potentiators of Human D1 Dopamine Receptor: qHTS. HEK293 TREx D1 cells, calcium flux, dopamine EC20 potentiation. potentiation, % at 10 µM. 0.036% of 360,000 active. AID 504651, 2011; in the data active means potentiation above about 30%; further: 0% is about no effect
# Active calls of the source: *; ? = inconclusive; . = no result given. Only some compounds are listed: those with a hit (about 3.9% of all), similar ones and a draw of the others. Unless noted, the call rests on the fitted dose curve; in most records, active means well fitted inhibition curve with a large enough effect; inconclusive means small, poorly fitted or top-dose-only effect, or effect the other way; inactive means flat fitted curve, though single readings scatter.
SMILES,D1 antagonist,USP2a inh,GALK inh,Eya2 inh,D1 ag,D1 potentiator
O=C(Oc1ccc2cc(Br)ccc2c1)N1CCCCCC1,-7,2%,2%,-3%,41*,-1
COc1ccc(-c2cc(C(F)(F)F)c3c(n2)sc2c(O)cc(=O)[nH]c23)c(OC)c1,-15,18%,-2%,11%,42*,-2
O=C(Nc1ccc(SC(F)F)cc1)c1ccccc1F,-8,1%,1%,5%,2,-5
N#CCN=C(c1ccccc1)c1ccccc1,-47*,0%,.,2%,-1,2
CCOc1ccccc1NC(=O)N1CCN(C)c2ncccc21,-4,.,.,.,2,-4
CCOC(=O)Cn1c(=O)n(CC2CCCO2)c2nc(-c3c(F)cccc3Cl)nc(C(N)=O)c21 (stereo not drawn),1,.,.,.,2,1
CCc1ccccc1-n1c(SCC(=O)NC)nnc1-c1ccco1,-37*,0%,-3%,0%,10,-1
CCOC(=O)CCc1cc(F)c(S(=O)(=O)N2CCN(S(=O)(=O)c3ccc4c(c3)OCCO4)CC2)cc1F,13,.,.,.,3,-3
COc1cccc(CNC(=O)CCc2c(C)c3cc4c(C)c(C)oc4cc3oc2=O)c1,4,.,.,.,2,0
COc1ccc(C2CC(c3c(O)n(C4CCCCC4)c(=O)[nH]c3=O)=Nc3ccccc3S2)cc1 (stereo not drawn),4,.,.,.,-2,-1
CCCCC(=O)Nc1cccc(C(C)O)c1 (stereo not drawn),-4,2%,3%,-24%,2,-8
Cc1cccc(-c2nnc(NC(=O)c3cccs3)s2)c1,-41*,0%,.,0%,1,0
CCc1ccccc1OCCCN1CCCC1,-27,-1%,-1%,-4%,5,-1
O=C1NC(=Nc2ccccc2Cl)S/C1=C\c1cc([N+](=O)[O-])ccc1O,10,1%,-24%,14%,76*,-8
O=C(CCCCCn1c(=O)[nH]c2ccccc2c1=O)NCCCN1CCN(c2ccccc2F)CC1,-91*,11%,2%,-10%,1,-3
Cc1ccc(-n2nc(-c3ccc(OC(F)(F)F)cc3)cc2N)cc1C,-32*,-8%,1%,-21%,3,-4
CCOc1cc(/C=C(/C#N)C(=O)Nc2ccc(O)cc2)cc(Br)c1O,9,2%,0%,-21%,48*,-5
Cc1cc([N+](=O)[O-])ccc1NCc1ccccc1,-32*,-1%,6%,-6%,1,-5
COc1ccccc1/C=N/NC(=O)c1ccc(N(C)S(=O)(=O)c2ccccc2)cc1,3,-6%,2%,4%,4,2
CC(=O)c1c(O)cc(O)cc1CC(=O)O,-58*,5%,-2%,5%,1,-4
COc1cc(/C=C(/C#N)C(=O)NC(C)c2ccccc2)cc(OC)c1O (stereo not drawn),4,4%,0%,11%,95*,1
CCC1CCCCN1S(=O)(=O)c1ccc(C(=O)Nc2nnc(C3CC3)o2)cc1 (stereo not drawn),-17,-3%,2%,-6%,1,0
Cc1c(C)n(C)c2ccc(C(=O)NCCc3ccc(Cl)cc3)cc12,-59*,.,.,.,5,-4
CCOc1cc2sc(N3CCC(C(=O)Nc4ccccc4C(=O)OC)CC3)nc2cc1Br,11,.,.,.,2,-2
N#CN=C(c1ccccc1)c1ccccc1,15,1%,-1%,-2%,1,-3
SMILES,D1 antagonist,USP2a inh,GALK inh,Eya2 inh,D1 ag,D1 potentiator
CCOC(=O)c1c(NC(=O)c2cc(OCC)c(OCC)c(OCC)c2)sc2c1CCCCC2,15,.,.,.,-1,0
COc1ccc2oc(C(=O)OCC(=O)NC3(C#N)CCCC3)c(C)c2c1,-49*,0%,.,27%,9,-6
O=C(OCC(=O)N1CCN(C(=O)c2ccco2)CC1)c1ccc(S(=O)(=O)N2CCCCC2)cc1,-57*,0%,6%,-5%,6,-16
O=c1c2ccccc2nnn1Cc1nnc(-c2ccccc2Br)o1,13,-5%,2%,-5%,47*,6
COC(=O)c1nc(Nc2cc(F)cc(F)c2)nc(NC2CCCC2)n1,22,.,.,.,5,4
Cc1c(OC(C)C(=O)NCCCN2CCCC2=O)ccc2c3c(c(=O)oc12)CCCC3 (stereo not drawn),4,2%,0%,-12%,33*,-2
O=C(c1cc(COc2cccc(C(F)(F)F)c2)on1)N1CCC(c2ccncc2)CC1,12,0%,-4%,?,0,-4
Cc1cccc(C)c1N1C(=O)CC(N(O)c2ccccc2)C1=O (stereo not drawn),-31*,-5%,-1%,4%,6,-8
CC(=O)OCC1(C)CN(c2ccccc2)N(C(=O)c2ccc(C(C)(C)C)cc2)C1=O (stereo not drawn),-64*,-1%,0%,-1%,1,-6
CCN(C(=O)CSc1nc2ccccc2n1Cc1cc(C)ccc1C)c1ccccc1,-3,.,.,.,5,1
CC(NC(=O)Nc1cccc([N+](=O)[O-])c1)(C(F)(F)F)C(F)(F)F,-36*,1%,0%,4%,26,2
COc1cc(NC(=O)CSc2nc(-c3ccco3)cc(C(F)(F)F)n2)cc(OC)c1OC,-3,.,.,.,2,3
O=C(NCc1ccco1)c1sc(=S)n2c1[nH]c(=O)c1ccccc12,-28,2%,-18%,5%,49*,-8
O=c1c2cc3c(cc2[nH]c(=S)n1C1CCN(Cc2ccccc2)CC1)OCO3,-32*,0%,-2%,0%,3,-9
COc1ccc(C2(C)NC(=O)N(CC(=O)c3cc(C)n(C4CC4)c3C)C2=O)cc1 (stereo not drawn),-9,2%,.,17%,64*,-3
CCc1ccccc1Nc1ncnc2ccccc12,-60*,0%,1%,-14%,7,-8
O=C(COc1ccc(Br)cc1)N1CCN(c2ccccc2)CC1,0,3%,0%,11%,0,-3
